This is an account of results in PubChem BioAssay (NCI).

The panel holds about 83,000 compounds, 20% with a hit somewhere; the sample as a whole holds those more often.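 In brief: 96-well plates, 48 h treatment, single concentration, percent growth endpoint.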 Active and inactive are the calls of the source.

The test system of this test is NCI/ADR-RES ovarian. The test is described as follows: NCI-60 one-dose screen, 48 h (100 = growth as untreated, 0 = no growth, -100 = all killed). The conditions noted are these: 10 µM unless noted. The protocol: Growth inhibition of the NCI/ADR-RES human […] tumor cell line is measured as a screen for anti-cancer activity. Cells are grown in 96 well plates and exposed to the test compound for 48 hours. Compounds are tested at a single concentration, which is 10^-5 M for most compounds. The reported endpoint is percent growth (GI% or GIPRCNT), where numbers from 0 - 100% represent growth inhibition, and numbers from -100% - 0 represent cell death. For example, a value of 40 represents 60% growth inhibition. A value of 0 means no net growth occurred over the course of the experiment. A value of -40 indicates 40% of cells at the beginning of the experiment died by the end of the experiment. A value of -100 means all cells are dead at the end of the experiment.
NCI-60 Human Tumor Cell Lines Screen was performed using the standard one-dose NCI protocol, which is described in more detail at https://dtp.cancer.gov/discovery_development/nci-60/default.htm.
Compounds with GIPRCNT values below 10 were considered active. Activity score was based on GIPRCNT using the following formula: […]
Score is 0 for GIPRCNT values of 100 or above, 50 for GIPRCNT values of 0, and 100 for GIPRCNT values of -100.
With `Cc1ccc(-c2nc(C#N)c(S(=O)(=O)n3nc(-c4ccccc4)cc3N)o2)cc1`, the growth is 94.9% (inactive).

On to `C=C(C)[C@@H]1C[C@@H]2Cc3ccc(Cl)c(C)c3N1O2`, for which the growth is 94.2% (inactive).

`CC(C)(C)n1cc(-c2ccnc(NCCNS(=O)(=O)c3ccc(F)cc3)c2)c(-c2cccc(O)c2)n1`: the growth was 61.7% (inactive).

Take `COc1ccc(-c2cnnn2-c2nonc2-n2cccc2)cc1OC`: the growth is 18.3% (inactive).

In the case of `O=c1[nH]c2ccc(Br)cc2c2c1C(c1ccc(Cl)cc1)c1c(ncn3nc(-c4ccco4)nc13)O2` (stereo not given), the growth was 88.2% (inactive).

For the compound `CCCCN(CCCC)c1ccc(C(=N)c2ccc(N(CCCC)CCCC)cc2)cc1`, the growth was -87.5% (active).

On to `COc1ccc(-c2cc3c(OC)c(OC)c(OC)cc3oc2=O)cc1`, for which the growth was 4.06% (active).

For `COC(OC)c1ccccc1`, the growth is 99.4% (inactive).

Consider `CCN(CC)CCC(CNc1ccnc2cc(Cl)ccc12)c1ccccc1` (stereo not given), for which the growth was 83.2% (inactive).

Turning to `O=S1(=O)CCC(N(/N=C/c2ccco2)c2ccccc2)C1` (stereo not given), the growth is 98.7% (inactive).

Turning to `O=c1cc(Cc2ccc([N+](=O)[O-])cc2)[nH]c(=O)[nH]1`, the growth was 109% (inactive).

Turning to `CC(O)CN1CCCCC1` (stereo not given), the growth was 106% (inactive).

With `O=C1/C(=C/c2ccc([N+](=O)[O-])cc2)CN(C(=O)CCN2CCC(=NO)CC2)C/C1=C\c1ccc([N+](=O)[O-])cc1`, the growth was 7.5% (active).

With `NC(=N\N=C/c1ccc(O)cc1)/C(N)=N\N=C/c1ccc(O)cc1`, the growth is 58.5% (inactive).

Regarding `COc1ccc(Nc2nn3c(C)cc(C)nc3c2C(=O)Nc2ccc(C)cc2)c(OC)c1`, the growth is 105% (inactive).

Regarding `COc1ccc(-c2ccc(C)n2-c2ccc(-c3nc4cc(Cl)ccc4s3)cc2)cc1`, the growth is 95.8% (inactive).

With `Nc1nc(Nc2cc(Cl)cc(Cl)c2)nn1S(=O)(=O)c1ccc2ccccc2c1`, the growth is 37.1% (inactive).

For `CC(C)(C)c1[nH]nc2c1C(c1cc3ccccc3[nH]c1=O)Nc1cc(C(=O)Nc3ccc(Cl)cc3)ccc1N2` (stereo not given), the growth was 95.3% (inactive).

Regarding `COc1ccc(-n2c(-c3ccccc3)c(-c3ccccc3)c3c(SCC(=O)N/N=C/c4ccc(Cl)cc4)ncnc32)cc1`, the growth is 87.1% (inactive).

For `O=C(Nc1ccncc1)C(=O)c1cn(S(=O)(=O)c2ccc(Br)cc2)c2ccccc12`, the growth was 9.49% (active).

With `COc1ccc(C2C=C(c3ccc(OC)c(OC)c3)N=C3SC=C(C)N32)c(Br)c1` (stereo not given), the growth was 113% (inactive).

`Cc1ccc2ccccc2c1C[n+]1ccccc1`: the growth was 104% (inactive).

On to `CC(C)(C)NCCC(O)c1cc2c(Cl)cc(Cl)cc2c2cc(C(F)(F)F)ccc12` (stereo not given), for which the growth is -80% (active).

Take `Fc1ccc(-c2nc(-c3nc4ncccc4[nH]3)cc3c2[nH]c2ccccc23)cc1F`: the growth was 61.4% (inactive).

As for `CCOc1cc2c(Cl)ncnc2c(OCC)c1OCC`, the growth is 92.5% (inactive).

`O=C(O)COc1ccc(-c2cssc2=S)cc1`: the growth is 108% (inactive).

Turning to `C=C1C(=O)O[C@@H]2[C@@H]3O[C@@](C)(CC/C=C(\C)CCC[C@@H]2C)[C@H](O)C[C@@H]13`, the growth was 37.5% (inactive).

`COc1c2occc2c(OC)c2c(=O)c(-c3cc(-c4ccc(F)cc4)c(C#N)c(N)n3)c(C)oc12`: the growth was 68.2% (inactive).

`OB(O)c1cccc(-c2nc3ccc4[nH]ncc4c3c3c2CCCC3)c1F`: the growth was 53.7% (inactive).

Turning to `COc1ccc(-c2c(N)n[nH]c2-c2cc3c(c(OC)c2OC)OCO3)cc1`, the growth was 96.8% (inactive).

`CN(C)CCCC(C#N)c1ccccc1` (stereo not given): the growth was 108% (inactive).

Consider `O=C(N/N=C/C=C\c1ccccc1)C(=O)N/N=C/C=C/c1ccccc1`, for which the growth was 110% (inactive).

`O=C1c2c(c3c4ccccc4n(CCCCCCBr)c3c3[nH]c4ccccc4c23)C(=O)N1O`: the growth is 9.64% (active).

`N[C@@H]1CCN(C(=O)c2cc3cc(Cl)c(F)c(F)c3[nH]2)C1`: the growth was 103% (inactive).

`O=C1C2(c3ccccc3)C(c3ccccc3)=C(c3ccccc3)C1(c1ccccc1)C1CC=CC12` (stereo not given): the growth is 90.3% (inactive).

For `CC(C)(C)Nc1c(-c2cccs2)nc2ncccn12`, the growth is 104% (inactive).

For the compound `C=C1CCC2C(C)(CO)C(O)CCC2(C)C1C/C=C1/C(=O)OCC1Oc1ccccc1C` (stereo not given), the growth was 81.1% (inactive).

On to `CCOC(=O)C1CCNC(=O)C1=O` (stereo not given), for which the growth was 105% (inactive).

Consider `CC(=O)c1cc2c(N)c(C(=O)Nc3cccc4c3OCCO4)sc2nc1C`, for which the growth was 96.8% (inactive).

In the case of `CCN1CCN(c2nc(NNC(=O)c3ccccc3)nc(N3CCN(C(c4ccccc4)c4ccccc4)CC3)n2)CC1`, the growth is 79% (inactive).
